Measured values published in PubChem BioAssay.
Where “and” joins values, the source holds several entries; their conditions need not be identical. Identical values can stand only once. Records with an inconclusive call do not appear. Calls of active or inactive are those of the source. Unless noted, the rule behind the calls is not given here.

Experiments:
[1] = signal quenchers or enhancers, Cy5 substrate/SSB – biochemical, NIH Clinical Collection, E. coli SSB, artefact control for HCV NS3 helicase inhibitor project (AID 743268); details: Cy5-oligo bound E. coli SSB, fluorescence interference
[2] = test system: Hepatitis C virus NS3 helicase; experiment: blockers of NS3h binding to DNA – biochemical, fluorescence polarization, NIH Clinical Collection, primary screen (AID 743270); details: NS3 helicase binding to Cy5-dT15 DNA, stronger effect = higher value, concentration not given here
[3] = target: Single-stranded DNA-binding protein (Escherichia coli (strain K12)) (UniProt P0AGE0); experiment: SSB-ssDNA binding inhibitors – biochemical, fluorescence polarization, NIH Clinical Collection, counter-screen for HCV NS3 helicase inhibitor project (AID 743271; in the data active = inhibition above about 28%); details: E. coli SSB-DNA binding, stronger effect = higher value, concentration not given here
[4] = compounds distorting NS3 helicase fluorescence signal – biochemical, NIH Clinical Collection, artefact control for HCV NS3 helicase inhibitor project (AID 743272); details: fluorescence interference counterscreen, HCV NS3 helicase assay; stronger effect = lower value;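 note: HCV NS3 helicase with a Cy5 labelled single stranded DNA probe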
[5] = viability loss in pontine glioma line – cell-based, SU-DIPG-XVII, MIPE5.0, CellTiter-Glo, qHTS, dose response (AID 1347060; cut-off not given, nearly all actives have AC50 up to about 26 µM;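 for AC50: cells exposed to compound for 48 hours before viability readout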); details: CellTiter-Glo ATP luminescence
[6] = viability loss in pontine glioma line – cell-based, SU-DIPG-XIII, MIPE4.0, CellTiter-Glo, qHTS, dose response (AID 1347061; cut-off not given, nearly all actives have AC50 up to about 37 µM;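 note: cells exposed to compound for 48 hours before readout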); details: CellTiter-Glo ATP luminescence
[7] = viability loss in pontine glioma line – cell-based, SU-DIPG-IV, MIPE4.0, CellTiter-Glo, qHTS, dose response (AID 1347063; cut-off not given, nearly all actives have AC50 up to about 30 µM;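 note: compound exposure lasted 48 hours before the viability readout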); details: CellTiter-Glo ATP luminescence
[8] = growth inhibition of DIPG cells – cell-based, MIPE4.0 library, CellTiter-Glo luminescence, qHTS (AID 1347066; cut-off not given, nearly all actives have AC50 up to about 30 µM;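 note: cells exposed to compound for 48 hours before readout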); details: SU-DIPG-VI viability, CellTiter-Glo ATP luminescence
[9] = growth inhibition of DIPG cells – cell-based, MIPE5.0 library, qHTS (AID 1347068; cut-off not given, nearly all actives have IC50 up to about 30 µM); details: SU-DIPG-XXV viability
F380Y/beta1 = experiment: BK channel mutant inhibitors and activators – cell-based, U2OS BacMam, thallium flux, beta subunits, selectivity assay, profiling panel (AID 1259406;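 active = thallium flux through the channel raised or lowered by more than 3 SD from vehicle-only wells, actives on both sides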;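 note: initial slope of Thallos dye fluorescence rise after thallium is added; log ratio against the mean of 0.3% DMSO vehicle wells on the same plate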); details: U2OS BacMam BK variants, at 30 µM
F380Y/beta4 = experiment: as above; details: U2OS BacMam BK variants, at 30 µM
[10] = target: Calcium-activated potassium channel subunit alpha-1 (Homo sapiens) + Leucine-rich repeat-containing protein 26 (Homo sapiens) (UniProt Q12791+Q2I0M4); experiment: as above; details: U2OS BacMam BK variants, F380Y/Slo1WT/gamma1, at 30 µM
R275C/beta4 = experiment: as above; details: U2OS BacMam BK variants, at 30 µM
R275C/Slo1WT/beta2 = experiment: as above; details: U2OS BacMam BK variants, at 30 µM
[11] = test system: Aerobactin synthetase IucA (Klebsiella pneumoniae); experiment: inhibition of K. pneumoniae IucA enzyme – biochemical, Tocris library, absorbance (AID 1345561); details: purified IucA enzyme assay, absorbance (OD) read-out; stronger effect = lower value;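 tested at 8 µM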;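 note: 100% = enzyme without compound and 0% = no enzyme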
[12] = growth inhibition, single agent or in combination, cell-based, chromothripsis tumors, cisplatin or BGB combos (AID 1671449; in the data active = inhibition above about 80%;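 note: cells exposed for 96 hours; 0% = vehicle DMSO and 100% = killing by high DMSO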); details: LFS_MB_P medulloblastoma cells
[13] = growth inhibition, single agent and combos, cell-based, chromothripsis tumors, cisplatin or BGB combos (AID 1671450; in the data active = inhibition above about 80%;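 note: cells exposed to compound for four days; 0% = vehicle DMSO and 100% = cell killing by high DMSO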); details: HDN33 neuroblastoma cells, stronger effect = higher value
[14] = growth inhibition, single agents and combos, HTB85, cell-based, BGB or cisplatin IC20 combos, synergistic combos for chromothripsis tumors (AID 1671453; in the data active = inhibition above about 80%;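 note: cells exposed for 96 hours before readout; 0% = vehicle DMSO and 100% = high DMSO killing control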); details: HTB85 osteosarcoma cells, drug combinations, stronger effect = higher value
[15] = growth inhibition, MDA-MB-436, cell-based, BGB or cisplatin combos, synergistic combos for chromothripsis tumors (AID 1671458); details: MDA-MB-436 breast carcinoma growth inhibition, drug combinations, stronger effect = higher value;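 note: cells exposed for 96 hours; 0% = vehicle DMSO and 100% = killing by high DMSO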
[16] = BT084 cell growth, single and combined drugs, ICGC_MB145, cisplatin and BGB IC40 combos (AID 1671461; in the data active = inhibition above about 80%;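 note: cells exposed to drugs for 96 hours; 0% = vehicle DMSO and 100% = high DMSO full killing control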); details: BT084 medulloblastoma cells, drug combinations, stronger effect = higher value

Sequence of Calcium-activated potassium channel subunit alpha-1 (Homo sapiens) + Leucine-rich repeat-containing protein 26 (Homo sapiens) (Q2I0M4 whole entry, looked up, one chain of several): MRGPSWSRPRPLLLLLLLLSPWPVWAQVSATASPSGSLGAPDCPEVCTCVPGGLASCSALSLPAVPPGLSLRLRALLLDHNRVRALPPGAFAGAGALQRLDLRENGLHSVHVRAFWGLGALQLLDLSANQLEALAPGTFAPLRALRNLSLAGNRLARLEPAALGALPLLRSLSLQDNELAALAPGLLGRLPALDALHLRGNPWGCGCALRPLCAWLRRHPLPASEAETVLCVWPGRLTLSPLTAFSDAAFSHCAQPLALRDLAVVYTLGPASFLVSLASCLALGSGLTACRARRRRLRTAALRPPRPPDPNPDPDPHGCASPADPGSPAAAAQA

In the case of `CN(C)[C@@H]1C(=O)C(C(N)=O)=C(O)[C@@]2(O)C(=O)C3=C(O)c4c(O)cccc4[C@@](C)(O)[C@H]3[C@H](O)[C@@H]12`, the fluorescence ratio [1] is reported as 1.03 (inactive), the inhibition [2] is reported as -4.09% (inactive) and the inhibition [3] is reported as 4.86% (inactive). For the same compound, the fluorescence ratio [4] was 0.85 (inactive), the outcome [5] was “inactive” and the outcome [6] was “inactive”. For the same compound, the outcome [7] was “inactive”, the outcome [8] was “inactive” and the outcome [9] was “inactive”. The log fold change Tl+ flux (F380Y/beta1) was 0.0522 (inactive), the log fold change Tl+ flux (F380Y/beta4) was -0.0391 (inactive) and the log fold change Tl+ flux [10] was 0.0226 (inactive). The log fold change Tl+ flux (R275C/beta4) was 0.0299 (inactive) and the log fold change Tl+ flux (R275C/Slo1WT/beta2) was -0.0058 (inactive).
In the case of `CCC1(C2=NCCN2)Cc2ccccc2O1` (centres undefined), the remaining activity [11] is reported as 98.6% (inactive).
With `Clc1ccc(COC(Cn2ccnc2)c2ccc(Cl)cc2Cl)cc1` (centres undefined) the fluorescence ratio [1] was 1.02 (inactive), the inhibition [2] was 3.18% (inactive) and the inhibition [3] was 4.1% (inactive). The fluorescence ratio [4] was 0.94 (inactive), the log fold change Tl+ flux (F380Y/beta1) was -0.0732 (inactive) and the log fold change Tl+ flux (F380Y/beta4) was -0.321 (active). The log fold change Tl+ flux (R275C/beta4) was 0.279 (active) and the log fold change Tl+ flux (R275C/Slo1WT/beta2) was -0.0527 (inactive).
With `CCCC(C)(COC(N)=O)COC(=O)NC(C)C` (centres undefined) the fluorescence ratio [1] was 1.01 (inactive), the inhibition [2] was -6.82% (inactive) and the inhibition [3] was -2% (inactive). The fluorescence ratio [4] was 0.93 (inactive), the outcome [6] was “inactive” and the outcome [8] was “inactive”. For the same compound, the log fold change Tl+ flux (F380Y/beta1) was 0.0587 (inactive), the log fold change Tl+ flux (F380Y/beta4) was 0.0106 (inactive) and the log fold change Tl+ flux [10] was 0.00552 (inactive). The log fold change Tl+ flux (R275C/beta4) was 0.0318 (inactive) and the log fold change Tl+ flux (R275C/Slo1WT/beta2) was 0.0148 (inactive).
In the case of `CN1C(=O)CCS(=O)(=O)C1c1ccc(Cl)cc1` (centres undefined), the remaining activity [11] is reported as 97.1% (inactive), the outcome [5] is reported as “inactive” and the outcome [6] is reported as “inactive”. For the same compound, the outcome [7] was “inactive”, the outcome [8] was “inactive” and the outcome [9] was “inactive”.
For `NCC(O)c1ccc(O)cc1` (centres undefined), the remaining activity [11] was 96.2% (inactive).
In the case of `O=c1[nH]c2ccccc2n1C1CCN(CCCC(c2ccc(F)cc2)c2ccc(F)cc2)CC1`, the remaining activity [11] is reported as 106% (inactive).
For `O=c1[nH]c2ccccc2n1CCCN1CCC(n2c(=O)[nH]c3cc(Cl)ccc32)CC1`, the remaining activity [11] was 103% (inactive), the outcome [5] was “inactive” and the outcome [6] was “inactive”. For the same compound, the outcome [8] was “inactive” and the outcome [9] was “inactive”.
With `O=P1(N(CCCl)CCCl)NCCCO1` (centres undefined) the fluorescence ratio [1] was 1.07 (inactive), the inhibition [2] was -4.09% (inactive) and the inhibition [3] was 1.05% (inactive). For the same compound, the fluorescence ratio [4] was 0.99 (inactive), the outcome [5] was “inactive” and the outcome [6] was “inactive”. The outcome [7] was “inactive”, the outcome [8] was “inactive” and the outcome [9] was “inactive”. The inhibition ([12]; at 0.5 µM, stronger effect = higher value) was -6.53% (inactive) and -7.84% (inactive), the inhibition ([12]; measured here: combination with BGB IC20, at 0.005 µM) was 2.32% and -13.2% and the inhibition ([12]; measured here: combination with BGB IC40, at 0.005 µM) was -6.39% and -22.4%. For the same compound, the inhibition ([12]; measured here: combination with BGB IC40, at 0.05 µM) was -5.95% and 13%, the inhibition ([12]; measured here: combination with cisplatin, at 0.5 µM, stronger effect = higher value) was -9.48% and -17.9% and the inhibition ([12]; measured here: combination with cisplatin, at 5 µM, stronger effect = higher value) was -25.8% and -37.1%. For the same compound, the inhibition ([13]; BGB combo, at 5 µM) was -38.1% and 11.3%, the inhibition ([13]; at 0.5 µM) was -28.6% (inactive) and -1.03% (inactive) and the inhibition ([13]; cisplatin combo, at 5 µM) was -13.9% and -0.927%. The inhibition ([13]; measured here: with BGB IC20 combination, at 0.5 µM) was -28.4% and 3.51%, the inhibition ([13]; measured here: with cisplatin IC20 combination, at 0.5 µM) was -36.3% and 6% and the inhibition ([13]; single agent, at 5 µM) was -28.1% and -8.82%. For the same compound, the inhibition ([14]; at 0.5 µM) was -15.6% (inactive) and -16.2% (inactive), the inhibition ([14]; measured here: with BGB IC20, at 0.5 µM) was -17.1% and -31% and the inhibition ([14]; measured here: with BGB IC20, at 5 µM) was -9.3% and -18.7%. The inhibition ([14]; measured here: with cisplatin IC20, at 0.5 µM) was -29.3% and -21%, the inhibition ([14]; measured here: with cisplatin IC20, at 5 µM) was -39.9% and -19.6% and the inhibition ([14]; single agent, at 5 µM) was 0.113% and -3.32%. The inhibition ([15]; at 0.5 µM) was -6.84% (inactive) and -18.8% (inactive), the inhibition ([15]; measured here: BGB combination, at 0.5 µM) was -4.29% and -16.7% and the inhibition ([15]; measured here: BGB combination, at 5 µM) was -11.8% and -7.83%. For the same compound, the inhibition ([15]; measured here: cisplatin combination, at 0.5 µM) was -1.92% and -34.6%, the inhibition ([15]; measured here: cisplatin combination, at 5 µM) was -42.1% and -18.1% and the inhibition ([16]; at 0.5 µM) was -9.95% (inactive) and -11.7% (inactive). The inhibition ([16]; cisplatin combination, at 0.5 µM) was -36.8% and -12%, the inhibition ([16]; cisplatin combination, at 5 µM) was -1.57% and -57.3% and the inhibition ([16]; measured here: BGB IC40 combination 0.05 uM, at 0.05 µM) was -19.2% and 1.38%. For the same compound, the inhibition ([16]; single agent, at 5 µM) was -9.56% and -21.4%, the log fold change Tl+ flux (F380Y/beta1) was -0.00569 (inactive) and the log fold change Tl+ flux (F380Y/beta4) was -0.0197 (inactive). For the same compound, the log fold change Tl+ flux [10] was 0.0114 (inactive), the log fold change Tl+ flux (R275C/beta4) was 0.0832 (inactive) and the log fold change Tl+ flux (R275C/Slo1WT/beta2) was 0.011 (inactive).
For `O=C(CCCN1CCC2(CC1)C(=O)NCN2c1ccccc1)c1ccc(F)cc1`, the remaining activity [11] was 101% (inactive).
For `C=C(C)[C@H]1CN[C@H](C(=O)O)[C@H]1CC(=O)O`, the remaining activity [11] was 116% (inactive).
In the case of `N[C@@H]1C[C@H]1c1ccccc1`, the remaining activity [11] is reported as 124% (inactive), the outcome [5] is reported as “inactive” and the outcome [6] is reported as “inactive”. For the same compound, the outcome [7] was “inactive”, the outcome [8] was “inactive” and the outcome [9] was “inactive”.
For `C[C@@H]1O[C@@H](O[C@H]2C[C@@H](O)[C@]3(CO)[C@H]4[C@H](O)C[C@]5(C)[C@@H](C6=CC(=O)OC6)CC[C@]5(O)[C@@H]4CC[C@]3(O)C2)[C@H](O)[C@H](O)[C@H]1O`, the AC50 [5] was 52.5 nM (active), the AC50 [6] was 13.2 nM (active) and the AC50 [7] was 14.8 nM (active). The AC50 [8] was 29.6 nM (active).
For `C[C@@H]1CC[C@H]2[C@@H](C)C(=O)O[C@@H]3O[C@@]4(C)CC[C@@H]1[C@]32OO4`, the remaining activity [11] was 94.3% (inactive), the outcome [5] was “inactive” and the outcome [6] was “inactive”. The outcome [8] was “inactive” and the outcome [9] was “inactive”.
In the case of `CN1C(=O)CN=C(c2ccccc2)c2cc([N+](=O)[O-])ccc21`, the fluorescence ratio [1] is reported as 1.07 (inactive), the inhibition [2] is reported as 5.94% (inactive) and the inhibition [3] is reported as 1.44% (inactive). The fluorescence ratio [4] was 1.04 (inactive), the log fold change Tl+ flux (F380Y/beta1) was -0.0526 (inactive) and the log fold change Tl+ flux (F380Y/beta4) was 0.0228 (inactive). For the same compound, the log fold change Tl+ flux [10] was -0.000886 (inactive), the log fold change Tl+ flux (R275C/beta4) was 0.0115 (inactive) and the log fold change Tl+ flux (R275C/Slo1WT/beta2) was 0.0318 (inactive).
With `CNCC(O)c1ccc(O)cc1` (centres undefined) the fluorescence ratio [1] was 0.99 (inactive), the inhibition [2] was -1.09% (inactive) and the inhibition [3] was -0.39% (inactive). For the same compound, the fluorescence ratio [4] was 0.96 (inactive), the outcome [5] was “inactive” and the outcome [6] was “inactive”. For the same compound, the outcome [7] was “inactive”, the outcome [8] was “inactive” and the outcome [9] was “inactive”. For the same compound, the log fold change Tl+ flux (F380Y/beta1) was -4.2e-05 (inactive), the log fold change Tl+ flux (F380Y/beta4) was -0.01 (inactive) and the log fold change Tl+ flux [10] was 0.0291 (inactive). The log fold change Tl+ flux (R275C/beta4) was -0.013 (inactive) and the log fold change Tl+ flux (R275C/Slo1WT/beta2) was 0.0309 (inactive).
